# Only a selection was taken, and the strongest signals are over-represented in it overall.
# How the values were obtained:
# Experiment in all cases: glycan array binding signal (z-score within array); higher = stronger binding
# Conditions in all cases: glycan notation: IUPAC condensed, linker removed
# [1] = molecular target: Glc(a1-6)Glc(a1-6)Glc(a1-6)Glc
# Summary of the method: (§1)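 The binding signal is a Z-score computed within each array. Data were drawn from 3228 arrays in the Consortium for Functional Glycomics database, restricted to those with a known protein sequence. Scores were averaged over arrays of the same protein sequence at different concentrations or buffers, and over linkers, and negative values can be taken as non-binding.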
# [2] = molecular target: Glc(b1-4)Glc(b1-4)Glc(b1-4)Glc(b1-4)Glc(b1-4)Glc(b1-4)Glc(b1-4)Glc(b1-4)Glc
# Summary of the method: as §1
# [3] = molecular target: Glc(b1-4)Glc(b1-4)Glc(b1-4)Glc(b1-4)Glc(b1-4)Glc(b1-4)Glc(b1-4)Glc(b1-4)Glc(b1-4)Glc
# Summary of the method: as §1
# [4] = molecular target: Glc(b1-4)Glc(b1-4)Glc(b1-4)Glc(b1-4)Glc(b1-4)Glc(b1-4)Glc(b1-4)Glc(b1-4)Glc(b1-4)Glc(b1-4)Glc
# Summary of the method: as §1
# [5] = molecular target: Glc(b1-4)Glc(b1-4)Glc(b1-4)Glc(b1-4)Glc(b1-4)Glc(b1-4)Glc(b1-4)Glc(b1-4)Glc(b1-4)Glc(b1-4)Glc(b1-4)Glc
# Summary of the method: as §1
# [6] = molecular target: Glc(b1-4)Glc(b1-4)Glc(b1-4)Glc(b1-4)Glc(b1-4)Glc(b1-4)Glc(b1-4)Glc(b1-4)Glc(b1-4)Glc(b1-4)Glc(b1-4)Glc(b1-4)Glc
# Summary of the method: as §1
# [7] = molecular target: GlcA(b1-3)Gal
# Summary of the method: as §1
# [8] = molecular target: GlcA3S(b1-3)Gal(b1-4)GlcNAc(b1-2)Man
# Summary of the method: as §1
# [9] = molecular target: GlcNAc(b1-2)Gal(b1-3)GalNAc
# Summary of the method: as §1
# [10] = molecular target: GlcNAc(b1-2)Man(a1-3)[GlcNAc(b1-2)Man(a1-6)]Man(b1-4)GlcNAc(b1-4)GlcNAc
# Summary of the method: as §1
# [11] = molecular target: GlcNAc(b1-3)Gal(b1-4)GlcNAc(b1-2)Man(a1-3)[GlcNAc(b1-3)Gal(b1-4)GlcNAc(b1-2)Man(a1-6)]Man(b1-4)GlcNAc(b1-4)GlcNAc
# Summary of the method: as §1
# [12] = molecular target: GlcNAc(b1-3)Gal(b1-4)GlcNAc(b1-2)Man(a1-3)[GlcNAc(b1-3)Gal(b1-4)GlcNAc(b1-2)Man(a1-6)]Man(b1-4)GlcNAc(b1-4)[Fuc(a1-6)]GlcNAc
# Summary of the method: as §1
# [13] = molecular target: GlcNAc(b1-3)Gal(b1-4)GlcNAc(b1-3)Gal(b1-4)GlcNAc(b1-3)Gal(b1-4)GlcNAc(b1-3)Gal(b1-4)GlcNAc(b1-2)[GlcNAc(b1-3)Gal(b1-4)GlcNAc(b1-3)Gal(b1-4)GlcNAc(b1-3)Gal(b1-4)GlcNAc(b1-3)Gal(b1-4)GlcNAc(b1-6)]Man(a1-6)[GlcNAc(b1-3)Gal(b1-4)GlcNAc(b1-3)Gal(b1-4)GlcNAc(b1-3)Gal(b1-4)GlcNAc(b1-3)Gal(b1-4)GlcNAc(b1-2)Man(a1-3)]Man(b1-4)GlcNAc(b1-4)[Fuc(a1-6)]GlcNAc
# Summary of the method: as §1
# [14] = molecular target: GlcNAc(b1-3)Gal(b1-4)GlcNAc(b1-6)[Gal(b1-3)]GalNAc
# Summary of the method: as §1
# [15] = molecular target: GlcNAc(b1-3)[GlcNAc(b1-6)]Gal
# Summary of the method: as §1
# [16] = molecular target: GlcNAc(b1-3)[GlcNAc(b1-6)]Gal(b1-4)GlcNAc(b1-3)[GlcNAc(b1-6)]Gal(b1-4)GlcNAc(b1-3)Gal(b1-4)Glc
# Summary of the method: as §1
# [17] = molecular target: GlcNAc(b1-4)GlcNAc
# Summary of the method: as §1
# [18] = molecular target: GlcNAc(b1-4)GlcNAc(b1-4)GlcNAc(b1-4)GlcNAc
# Summary of the method: as §1
# [19] = molecular target: HexA(a1-3)GalNAc4S(b1-4)GlcA(b1-3)GalNAc4S(b1-4)GlcA(b1-3)GalNAc4S(b1-4)GlcA(b1-3)GalNAc4S(b1-4)GlcA(b1-3)GalNAc4S(b1-4)GlcA(b1-3)GalNAc4S(b1-4)GlcA(b1-3)GalNAc4S
# Summary of the method: as §1
# [20] = molecular target: Man(a1-2)Man(a1-6)[Man(a1-3)]Man(a1-6)[Man(a1-2)Man(a1-2)Man(a1-3)]Man(b1-4)GlcNAc(b1-4)GlcNAc
# Summary of the method: as §1
# [21] = molecular target: Neu5Ac(a2-3)Gal
# Summary of the method: as §1
# [22] = molecular target: Neu5Ac(a2-3)Gal(b1-3)GalNAc(b1-3)Gal(a1-4)Gal(b1-4)Glc
# Summary of the method: as §1
# [23] = molecular target: Neu5Ac(a2-3)Gal(b1-3)GlcNAc(b1-2)Man(a1-3)[Neu5Ac(a2-3)Gal(b1-3)GlcNAc(b1-2)Man(a1-6)]Man(b1-4)GlcNAc(b1-4)GlcNAc
# Summary of the method: as §1
# [24] = molecular target: Neu5Ac(a2-3)Gal(b1-3)[Neu5Ac(a2-3)Gal(b1-4)]GlcNAc
# Summary of the method: as §1
# [25] = molecular target: Neu5Ac(a2-3)Gal(b1-3)[Neu5Ac(a2-6)]GalNAc
# Summary of the method: as §1
# [26] = molecular target: Neu5Ac(a2-3)Gal(b1-4)GlcNAc(b1-2)Man(a1-3)[Neu5Ac(a2-3)Gal(b1-4)GlcNAc(b1-2)Man(a1-6)]Man(b1-4)GlcNAc(b1-4)GlcNAc
# Summary of the method: as §1
# [27] = molecular target: Neu5Ac(a2-3)Gal(b1-4)GlcNAc(b1-2)Man(a1-3)[Neu5Ac(a2-3)Gal(b1-4)GlcNAc(b1-2)Man(a1-6)]Man(b1-4)GlcNAc(b1-4)[Fuc(a1-6)]GlcNAc
# Summary of the method: as §1
# [28] = molecular target: Neu5Ac(a2-3)Gal(b1-4)[Fuc(a1-3)]GlcNAc6S
# Summary of the method: as §1
# [29] = molecular target: Neu5Ac(a2-3)Gal(b1-4)[Qui(a1-3)]GlcNAc(b1-3)Gal
# Summary of the method: as §1
# [30] = molecular target: Neu5Ac(a2-3)GalNBz(b1-4)GlcNAc
# Summary of the method: as §1
# [31] = molecular target: Neu5Ac(a2-3)[GalNAc(b1-4)]Gal(b1-3)GalNAc(b1-4)[Neu5Ac(a2-3)]Gal(b1-4)Glc
# Summary of the method: as §1
# [32] = molecular target: Neu5Ac(a2-3)[GalNAc(b1-4)]Gal(b1-4)GlcNAc
# Summary of the method: as §1
# [33] = molecular target: Neu5Ac(a2-6)Gal(b1-4)GlcNAc(b1-2)Man(a1-3)[Neu5Ac(a2-6)Gal(b1-4)GlcNAc(b1-2)Man(a1-6)]Man(b1-4)GlcNAc(b1-4)[Fuc(a1-6)]GlcNAc
# Summary of the method: as §1
# [34] = molecular target: Neu5Ac(a2-6)Gal(b1-4)GlcNAc(b1-3)[Neu5Ac(a2-6)Gal(b1-4)GlcNAc(b1-6)]Gal(b1-4)Glc
# Summary of the method: as §1
# [35] = molecular target: Neu5Ac(b2-3)Gal(b1-4)Glc
# Summary of the method: as §1
# [36] = molecular target: Neu5Ac9Ac(a2-3)Gal(b1-4)GlcNAc
# Summary of the method: as §1
# [37] = molecular target: Neu5Ac9Ac(a2-3)Gal(b1-4)[Fuc(a1-3)]GlcNAc
# Summary of the method: as §1
# [38] = molecular target: Neu5Gc(a2-6)GalNAc
# Summary of the method: as §1
# [39] = molecular target: Xyl(b1-4)Xyl(b1-4)Xyl(b1-4)Xyl(b1-4)Xyl(b1-4)Xyl
# Summary of the method: as §1
binder,measurement,setting,value
"PNA (Arachis hypogaea), P02872 (protein) MKPFCVFLTFFLLLAASSKKVDSAETVSFNFNSFSEGNPAINFQGDVTVLSNGNIQLTNLNKVNSVGRVLYAMPVRIWSSATGNVASFLTSFSFEMKDIKDYDPADGIIFFIAPEDTQIPAGSIGGGTLGVSDTKGAGHFVGVEFDTYSNSEYNDPPTDHVGIDVNSVDSVKTVPWNSVSGAVVKVTVIYDSSTKTLSVAVTNDNGDITTIAQVVDLKAKLPERVKFGFSASGSLGGRQIHLIRSWSFTSTLITTTRRSIDNNEKKIMNMASA",glycan array binding signal (z-score),[1],-0.136
same,glycan array binding signal (z-score),[2],0.924
same,glycan array binding signal (z-score),[3],1.4
same,glycan array binding signal (z-score),[4],2.88
same,glycan array binding signal (z-score),[5],1.98
same,glycan array binding signal (z-score),[6],2.23
same,glycan array binding signal (z-score),[7],-0.167
same,glycan array binding signal (z-score),[8],-0.368
same,glycan array binding signal (z-score),[9],-0.177
same,glycan array binding signal (z-score),[10],-0.143
same,glycan array binding signal (z-score),[11],0.227
same,glycan array binding signal (z-score),[12],0.22
same,glycan array binding signal (z-score),[13],1.96
same,glycan array binding signal (z-score),[14],5.04
same,glycan array binding signal (z-score),[15],-0.195
same,glycan array binding signal (z-score),[16],2.02
same,glycan array binding signal (z-score),[17],-0.113
same,glycan array binding signal (z-score),[18],-0.195
same,glycan array binding signal (z-score),[19],-0.195
same,glycan array binding signal (z-score),[20],-0.178
same,glycan array binding signal (z-score),[21],-0.171
same,glycan array binding signal (z-score),[22],-0.112
same,glycan array binding signal (z-score),[23],-0.061
same,glycan array binding signal (z-score),[24],-0.21
same,glycan array binding signal (z-score),[25],-0.176
same,glycan array binding signal (z-score),[26],-0.148
same,glycan array binding signal (z-score),[27],-0.306
same,glycan array binding signal (z-score),[28],-0.225
same,glycan array binding signal (z-score),[29],-0.195
same,glycan array binding signal (z-score),[30],-0.195
same,glycan array binding signal (z-score),[31],-0.195
same,glycan array binding signal (z-score),[32],-0.138
same,glycan array binding signal (z-score),[33],-0.21
same,glycan array binding signal (z-score),[34],-0.195
same,glycan array binding signal (z-score),[35],-0.195
same,glycan array binding signal (z-score),[36],-0.073
same,glycan array binding signal (z-score),[37],-0.195
same,glycan array binding signal (z-score),[38],-0.162
same,glycan array binding signal (z-score),[39],-0.195
